Reference: PubChem BioAssay AID1117319 (Southern Research Institute, 2015)
Screen size: about 260,000 compounds; about 1,500 (0.58%) were called active. Inconclusive results (about 5%) are left out.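 Rule for the calls: active = inhibition above a set limit at one or more doses, reproduced on every date tested; inconclusive = results disagree between test dates, or hit never tested in dose response; inactive = the rest.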 Only a sample is shown. Results with a measured potency or affinity are listed apart.

Target: Virion infectivity factor (Human immunodeficiency virus type 1 group M subtype B (isolate BH10)) + Virion infectivity factor (Human immunodeficiency virus type 1 group M subtype B (isolate BRU/LAI)) + Virion infectivity factor (Human immunodeficiency virus type 1 group M subtype B (isolate PCV12)) + Virion infectivity factor (Human immunodeficiency virus type 1 group M subtype B (isolate HXB2)) + DNA dC->dU-editing enzyme APOBEC-3G (Homo sapiens) (UniProt P69720+P69721+P69722+P69723+Q9HC16)
Test: HIV-1 Vif–A3G interaction blockers – biochemical, TR-FRET, GST-Vif 1-94, biotin-A3G peptide, dose response retest, primary screen (AID 1117319);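 note: Vif residues 1-94 fused to GST binding biotinylated APOBEC3G peptide 110-148; 0% = full assay without inhibitor and 100% = GST in place of GST-Vif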
Conditions: TR-FRET GST-Vif / biotin-A3G peptide binding; active compounds read high

inhibition, inactive:
O=C(c1nc(-c2ccccc2)n(-c2ccccc2)n1)N1CCCCCC1 2.5%
O=C(NNC(=O)c1cc(Cl)ccc1O)c1cccc(S(=O)(=O)N2CCOCC2)c1 4.69%
COc1cccc(C(=O)NCc2ccc(N3CCN(C(=O)OC(C)(C)C)CC3)cc2)c1 4.61%
CCN(CC)c1ccc(C(=O)Nn2cnc3ccccc3c2=O)cc1 -13%
Cc1cc(-c2csc(N)n2)c(C)n1Cc1ccco1 20.6%
CCNc1nc(-c2cc(C)n(Cc3ccco3)c2C)cs1 8.76%
Cc1ccccc1NS(=O)(=O)c1cc(C(=O)NCCSC2CCCCC2)ccc1C 4.25%
CCCCCCCCn1c2c(c(=N)c3ccccc31)CCC2 1.93%
Cc1cc(C)c2c(=O)[nH]c(=O)n(Cc3ccccc3)c2n1 11.8%
O=C1NC(=S)S/C1=C\c1cccc([N+](=O)[O-])c1 0.14%
O=C1CN(/N=C/c2ccc([N+](=O)[O-])o2)C(=O)N1 6.04%
CCC1(C)Cc2ccccc2-c2nc(NCCCO)n(-c3ccccc3)c(=O)c21 (centres undefined) -4.2%
CC(C)COC(=O)Nc1nnc(SCCOc2ccccc2)s1 -6.77%
O=C(c1cc2c(s1)-c1ccccc1OC2)N1CCN(c2ccccn2)CC1 -16.4%
CCOc1cc(C(=O)OCC(=O)Nc2cc(C)on2)cc(OCC)c1OCC -2.84%
Clc1ccc(OCc2nn3c(-c4ccco4)nnc3s2)cc1 2%
Clc1ccc(OCc2nn3c(-c4ccccc4)nnc3s2)c(Cl)c1 -0.95%
COc1ccc(CN(C)C2CCCCC2)c(C)c1C -2.5%
COc1ccccc1NC(=O)CSc1nnc(CC(=O)Nc2ccccc2C)n1C -12.1%
CCOc1cccc(N2C(=O)CC(N3CCN(c4nc5ccccc5s4)CC3)C2=O)c1 (centres undefined) -1.33%
Clc1cccc(/C=N\Nc2nccs2)c1 -1.1%
O=C(N/N=C/c1ccc(O)c([N+](=O)[O-])c1)c1ccncc1 -22.5%
COc1ccc(C(=O)NCc2ccncc2)cc1OC 24.8%
O=C(O)c1cc(N=Nc2c(O)[nH]c3ccc([N+](=O)[O-])cc23)ccc1Cl 10%
Cc1onc(-c2c(Cl)cccc2Cl)c1NC(=O)NNc1c(Cl)cncc1Cl -3.28%
CCOC=C1SC(=S)N(c2ccccc2OC)C1=O -1.46%
COc1ccccc1NC(=S)N1CCCCCC1 -0.41%
CC(=O)Nc1ccc(NC(=O)CCc2ccc(C)o2)cc1 3.07%
CCc1ccc(CCC(=O)Nc2ccc(S(N)(=O)=O)cc2)o1 68.2%
O=C(COC(=O)COc1cccc(Br)c1)NCc1ccc2c(c1)OCO2 -4.12%
CCOc1ncccc1C(=O)OCC(=O)c1c(N)n(C)c(=O)n(C)c1=O -0.62%
CCN(CC(=O)Nc1c(F)cccc1F)C(=O)c1c(-c2ccccc2Cl)noc1C 10.1%
C=CCn1c(COc2ccc(Cl)cc2)nnc1SCc1ccc(C#N)cc1 -5.86%
Cc1[nH]c2ccccc2c1-c1nc2ccccc2[nH]1 24.1%
CCc1c(C)[nH]c2ccccc2c1=O 22.4%
CCOc1ccc(CCNC(=O)CS(=O)Cc2nc(-c3ccc(C)cc3)oc2C)cc1 (centres undefined) 5.23%
COc1ccc(N2CCN(Cc3cc(=O)oc4cc(C)c(Cl)c(C)c34)CC2)cc1 4.75%
O=C(NCCc1ccccc1)C1CCN(S(=O)(=O)c2cccc3nonc23)CC1 -0.8%
O=C(NCCN1CCN(c2ccccc2)CC1)C1CCN(S(=O)(=O)c2cccc3nsnc23)CC1 -4.91%
Cc1cc(=O)[nH]c(SCCCOc2ccccc2Cl)n1 -1.03%
CCSc1n[nH]c2nc3c(c(=O)n12)C1(CCCCC1)Cc1ccccc1-3 -15.1%
CCN(CC)C(=O)CSc1nnc(-c2ccccn2)n1-c1ccccc1OC -5.38%
Oc1c(Br)cc(Cl)cc1C=Nc1ccc(N2CCOCC2)cc1 29.3%
O=[N+]([O-])c1cc(Cc2ccccc2)cc(C=Nc2ccc(N3CCOCC3)cc2)c1O 23.6%
COc1cccc(C(=O)Nc2ccc(NC(=O)c3ccco3)c(Cl)c2)c1 -3.2%
Cc1ccc(-c2cc(C(F)(F)F)n3nc(C(=O)Nc4ccon4)cc3n2)cc1C 10.8%
COc1ccc(/C=N/NC(=O)Cn2ccnc2C)cc1OC -2.05%
Cc1nccn1CC(=O)N/N=C/c1cccc(O)c1 2.96%
CNC(=O)C(=O)N/N=C/c1ccc(Br)cc1 17.2%
COc1ccc(NC(=O)COc2ccccc2Cl)cc1S(=O)(=O)N1CCCCC1 11.7%
O=C(CNS(=O)(=O)c1ccccc1Br)OCC(=O)N1CCc2ccccc21 4.27%
Cc1onc(-c2c(F)cccc2Cl)c1C(=O)N1CCOC12CCCCC2 -10.5%
Nc1ccc(S(=O)(=O)c2ccc(N)cc2)cc1 -4.69%
Nc1ccc(S(=O)(=O)c2cccc(N)c2)cc1 0.36%
COc1ccc(-c2csc3nc(C)nc(N4CCN(C(C)=O)CC4)c23)cc1OC -6.79%
COc1cc(S(=O)(=O)NC2CCCCC2)ccc1F -3.56%
COc1ccc(C2c3c(-c4ccccc4O)n[nH]c3C(=O)N2Cc2ccco2)cc1OC (centres undefined) -4.89%
NC(=O)C[C@@H]1N[C@]2(C(=O)Nc3ccccc32)[C@@H]2C(=O)N(C3CCCCC3)C(=O)[C@H]12 6.65%
CC(C)[C@@H]1N[C@]2(C(=O)Nc3ccccc32)[C@@H]2C(=O)N(c3cccc(C(F)(F)F)c3)C(=O)[C@@H]21 7.45%
C=CCNC(=S)N/N=C/c1ccc(N(CC)Cc2ccccc2)cc1 -8.07%
CCOC(=O)c1cc(-c2cccc(C(F)(F)F)c2)nc2nc(SC)[nH]c(=O)c12 -8.37%
O=C(Nc1ccnn1C1CCN(Cc2ccc(C#CCCO)cc2)CC1)c1cccc(F)c1 4.84%
CCS(=O)(=O)Nc1ccc(NC(C)=O)cc1 10.1%
CNC(=O)CSc1nnc(-c2ccccc2)n1C -0.87%
Cc1oc(-c2cccc(Cl)c2)nc1CN1CCC(C(=O)N2CCN(c3ccccn3)CC2)CC1 6.2%
CCc1ccc(-c2nc(CN3CCC(C(=O)N4CCN(c5ccccn5)CC4)CC3)c(C)o2)cc1 -7.35%
CCOc1ccc2nc(NC(=O)C3CCCN(S(=O)(=O)c4c(C)noc4C)C3)sc2c1 (centres undefined) -3.03%
Cc1cc(C(c2ccc(O)cc2)c2cc(C)c(O)cc2C)c(C)cc1O 1.89%
Cc1cc(NC(=O)c2ccc(Cl)cc2)c(C)cc1O -1.13%
CCOC(=O)c1c(S(=O)(=O)NCC2CCN(Cc3cccc(F)c3)CC2)c(C)n(C)c1C -4.42%
O=C(CCN1C(=O)/C(=C/c2ccccc2Cl)SC1=S)NC1=NCCS1 9.65%
O=C(CCN1C(=O)S/C(=C\c2cccs2)C1=O)NC1=NCCS1 25.6%
CCC1(c2ccc(F)cc2)NC(=O)N(CC(=O)NCc2ccc(C)cc2)C1=O (centres undefined) -8.4%
COc1cccc(C(=O)N2CCN(C(=O)Cc3ccccc3)CC2)c1 -2.27%
CC1=NN(c2ccccc2)C(=O)/C1=C\c1cc(C)n(C)c1C 6.69%
Cc1ccc(Cn2nnc3c(=O)n(CC(=O)NCc4ccco4)cnc32)cc1 16.3%
O=C(Cn1cnc2c(nnn2Cc2ccccc2)c1=O)NCc1ccco1 -2%
NS(=O)(=O)c1ccc(N/N=C/c2ccc(O)cc2O)c([N+](=O)[O-])c1 -13.8%
NS(=O)(=O)c1ccc(N/N=C/c2ccccc2C(=O)O)c([N+](=O)[O-])c1 -3.72%
O=[N+]([O-])c1ccc(NCCCO)c(S(=O)(=O)N2CCOCC2)c1 -0.32%
CC(O)CNc1ccc([N+](=O)[O-])cc1S(=O)(=O)N1CCOCC1 (centres undefined) 6.02%
O=C(CCNS(=O)(=O)c1ccc(Br)cc1)N1CCN(c2ccccc2O)CC1 0.32%
Cc1ccc(OCCOCCN2CCN(C)CC2)c([N+](=O)[O-])c1 6.13%
CCOC(=O)C1CCN(c2c(NCc3ccc(C(=O)NC4CCCC4)cc3)c(=O)c2=O)CC1 0.11%
COc1ccc(Cc2c(O)nc(SCC(=O)N3CCCCCC3)[nH]c2=O)cc1 -4.82%
Cc1cccc(NC(=O)/C=C/c2cccs2)n1 4.61%
O=C(/C=C/c1cccs1)Nc1cccc(NC(=O)/C=C/c2cccs2)n1 13.7%
Cc1nn(-c2ccc(Cl)cn2)c2c1C(=O)CC(C)(C)C2Br (centres undefined) -0.39%
CO[C@@]12[C@@H]3N[C@@H]3CN1C1=C(C(=O)C(N)=C(C)C1=O)[C@@H]2COC(N)=O 5.83%
[O-][n+]1c2ccc3nonc3c2nn1-c1ccccc1Cl -0.31%
O=C(CSc1ccc(-c2ccccn2)nn1)Nc1nccs1 -5.9%
CCOCCCNC(=O)c1cccc(NC(=O)C2=C(C)OCCS2)c1 -0.24%
COc1ccc([N+](=O)[O-])cc1NC(=O)COC(=O)Cc1cc(OC)c(OC)c(OC)c1 -5.64%
COc1cc(CC(=O)OCC(=O)Nc2ccc([N+](=O)[O-])cc2)cc(OC)c1OC 31.8%
